Measured values: PubChem BioAssay (NCATS)
Several values for one entry are separate records, joined by “and”; a condition that tells them apart may be missing. Identical values can stand only once. Results filed as inconclusive are left out. Where a call stands in place of a potency, no number is given. Activity calls are given as the source filed them. Unless noted, calls follow the shape of the dose curve; as a rule, active = well fitted curve in the direction sought with a large enough effect; inconclusive = small, poorly fitted or top-dose-only effect, or another doubt; inactive = no such curve, though single readings can be large; an effect the other way counts as inactive or inconclusive.

Key:
[1] = Quantitative high throughput screen for delayed death inhibitors of the malarial parasite plastid, 48 hour incubation (AID 488752); also: nearly all actives have a fitted effect of over 65% in size
Procedure, shortened: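 Erythrocytes infected with P. falciparum carrying an integrated firefly luciferase reporter (2% hematocrit, 0.1% parasitemia final) were exposed to compounds in RPMI 1640/0.5% Albumax for 48 h at 37 C, 5% CO2. Growth inhibition was scored as reduced luminescence.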

[2] = biological target: Transient receptor potential cation channel subfamily V member 1 (Homo sapiens) (UniProt Q8NER1); experiment: HTS Assay for Compounds that Act as Enhancers of the Vanilloid Receptor 1 (AID 488979)
Transient receptor potential cation channel subfamily V member 1 (Homo sapiens), sequence (Q8NER1 whole entry, looked up): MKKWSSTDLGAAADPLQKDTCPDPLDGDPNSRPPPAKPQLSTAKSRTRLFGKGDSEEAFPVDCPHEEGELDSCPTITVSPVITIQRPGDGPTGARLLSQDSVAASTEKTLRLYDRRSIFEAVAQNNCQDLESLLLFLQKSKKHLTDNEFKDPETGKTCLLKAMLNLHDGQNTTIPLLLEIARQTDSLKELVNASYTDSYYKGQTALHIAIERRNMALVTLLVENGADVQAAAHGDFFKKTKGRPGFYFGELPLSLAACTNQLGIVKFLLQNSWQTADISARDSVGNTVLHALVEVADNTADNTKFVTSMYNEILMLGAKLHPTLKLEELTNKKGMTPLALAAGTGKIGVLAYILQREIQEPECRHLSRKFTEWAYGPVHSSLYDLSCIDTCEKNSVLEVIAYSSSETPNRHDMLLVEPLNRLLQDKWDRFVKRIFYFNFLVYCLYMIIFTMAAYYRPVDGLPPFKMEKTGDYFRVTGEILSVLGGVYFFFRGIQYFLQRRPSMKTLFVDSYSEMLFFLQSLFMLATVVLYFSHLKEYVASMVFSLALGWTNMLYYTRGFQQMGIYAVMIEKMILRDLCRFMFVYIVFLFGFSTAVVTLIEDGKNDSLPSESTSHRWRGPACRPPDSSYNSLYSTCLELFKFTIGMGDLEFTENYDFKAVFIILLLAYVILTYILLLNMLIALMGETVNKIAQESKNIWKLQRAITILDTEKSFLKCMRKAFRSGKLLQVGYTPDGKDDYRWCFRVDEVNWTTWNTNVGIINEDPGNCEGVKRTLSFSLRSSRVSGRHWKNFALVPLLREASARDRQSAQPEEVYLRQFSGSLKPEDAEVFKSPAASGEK
Procedure, shortened: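 Calcium influx kinetics via Fluo-8 (480/520 nm) in TRPV1-expressing cells, 2000/well cultured overnight at 35.5C. Compound-alone read 3 min (agonist phase), followed by EC20 capsaicin challenge for 2 min (enhancer phase).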

[3] = biological target: Thyrotropin receptor (Homo sapiens) (UniProt P16473); experiment: qHTS Assay for Antagonists of the Thyroid Stimulating Hormone Receptor (AID 488980); also: series mostly up to about 58 µM
Procedure, shortened: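 Readout is cAMP by HTRF competition between cellular cAMP and cAMP-d2 for a cryptate-labelled antibody. Antagonism was assessed in TSHR-transfected HEK293 cells stimulated with 4 nM TSH (EC80, final) in the presence of RO 20-1724.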

[4] = biological target: Thyrotropin-releasing hormone receptor (Homo sapiens) (UniProt P34981); experiment: qHTS for Small Molecule Agonists and Allosteric Enhancers of Human TRH Receptor: Validation Screen for Agonists (AID 493127;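 active = calcium activation more than 3 SD above the typical response in the agonist read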;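 also: intracellular calcium rise by fluo-8 fluorescence before TRH EC20 addition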); conditions: TRH receptor agonist cell assay; at 2 µM; stronger effect = higher value
Thyrotropin-releasing hormone receptor (Homo sapiens), sequence (P34981 whole entry, looked up): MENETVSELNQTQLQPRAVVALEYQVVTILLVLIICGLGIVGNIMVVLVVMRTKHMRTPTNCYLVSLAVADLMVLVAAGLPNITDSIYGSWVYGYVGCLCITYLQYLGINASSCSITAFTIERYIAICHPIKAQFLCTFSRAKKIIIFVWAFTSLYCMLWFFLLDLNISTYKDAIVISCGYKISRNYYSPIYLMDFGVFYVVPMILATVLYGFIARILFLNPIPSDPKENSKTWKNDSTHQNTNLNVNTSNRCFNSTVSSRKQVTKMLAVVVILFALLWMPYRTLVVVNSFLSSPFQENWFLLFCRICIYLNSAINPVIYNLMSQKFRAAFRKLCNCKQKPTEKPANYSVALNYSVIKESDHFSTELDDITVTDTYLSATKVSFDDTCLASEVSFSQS
Procedure, shortened: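 TRHR-expressing cells were plated overnight in serum-containing medium, then loaded with fluo-8 calcium dye at room temperature for 30 min–1.5 h. After a 10 s baseline, compound was pin-transferred and calcium fluorescence (ex 480/em 530) read kinetically for agonist response.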

[5] = biological target: Galactokinase (Homo sapiens) (UniProt P51570); experiment: qHTS Validation Assay for Inhibitors of Human Galactokinase (GALK) (AID 493189)
Galactokinase (Homo sapiens), sequence (P51570 whole entry, looked up): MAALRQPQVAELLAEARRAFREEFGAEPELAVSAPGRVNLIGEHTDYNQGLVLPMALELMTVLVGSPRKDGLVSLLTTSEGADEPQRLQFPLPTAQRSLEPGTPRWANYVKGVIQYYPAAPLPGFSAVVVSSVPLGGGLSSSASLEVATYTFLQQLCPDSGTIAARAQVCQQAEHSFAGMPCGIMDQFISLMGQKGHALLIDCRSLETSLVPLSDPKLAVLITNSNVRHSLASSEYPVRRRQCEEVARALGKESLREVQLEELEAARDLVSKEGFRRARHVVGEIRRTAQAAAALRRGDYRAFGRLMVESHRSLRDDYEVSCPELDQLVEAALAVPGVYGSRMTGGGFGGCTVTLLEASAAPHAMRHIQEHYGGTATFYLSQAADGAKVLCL
Procedure, shortened: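 5 nM GALK / 100 uM galactose / 35 uM ATP, 20 mM HEPES pH8.0, 5 mM MgCl2, 60 mM NaCl, 1 mM DTT, 0.01% BSA (final). RT 1 h; Kinase-Glo Plus luminescence.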

[6] = Validation screen for small molecules that induce DNA re-replication in SW480 colon adenocarcinoma cells (AID 504364)
Procedure, shortened: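 SW480 cells seeded at 250 per well were exposed to compound or DMSO for 48 hr at 37 C, 5% CO2, then stained with Hoechst for 40 min. DNA content per nucleus was imaged (405 nm ex, 500-530 nm em).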

[7] = biological target: DNA dC->dU-editing enzyme APOBEC-3G (Homo sapiens) (UniProt Q9HC16); experiment: qHTS for inhibitors of Vif-A3G interactions: Validation (AID 588379)
Procedure, shortened: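 HeLa cells stably expressing Vif and A3G-eYFP, 700 cells/well, incubated overnight at 37 deg C, then exposed to compound overnight at 37 deg C. Inhibition of Vif-mediated degradation read as increased yellow fluorescence (Ex 488/Em 500-530) by laser-scanning cytometry.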

[8] = biological target: Androgen receptor (Homo sapiens) (UniProt P10275); experiment: qHTS assay for small molecule agonists of androgen receptor signaling (AID 588515; active = well fitted curve in the direction sought with a large enough effect in the signal ratio, with a control signal flat; the % refers to the signal ratio); conditions: AR-UAS-bla HEK293, beta-lactamase ratio, agonist 16 h; stronger effect = higher value
Androgen receptor (Homo sapiens), sequence (P10275 whole entry, looked up): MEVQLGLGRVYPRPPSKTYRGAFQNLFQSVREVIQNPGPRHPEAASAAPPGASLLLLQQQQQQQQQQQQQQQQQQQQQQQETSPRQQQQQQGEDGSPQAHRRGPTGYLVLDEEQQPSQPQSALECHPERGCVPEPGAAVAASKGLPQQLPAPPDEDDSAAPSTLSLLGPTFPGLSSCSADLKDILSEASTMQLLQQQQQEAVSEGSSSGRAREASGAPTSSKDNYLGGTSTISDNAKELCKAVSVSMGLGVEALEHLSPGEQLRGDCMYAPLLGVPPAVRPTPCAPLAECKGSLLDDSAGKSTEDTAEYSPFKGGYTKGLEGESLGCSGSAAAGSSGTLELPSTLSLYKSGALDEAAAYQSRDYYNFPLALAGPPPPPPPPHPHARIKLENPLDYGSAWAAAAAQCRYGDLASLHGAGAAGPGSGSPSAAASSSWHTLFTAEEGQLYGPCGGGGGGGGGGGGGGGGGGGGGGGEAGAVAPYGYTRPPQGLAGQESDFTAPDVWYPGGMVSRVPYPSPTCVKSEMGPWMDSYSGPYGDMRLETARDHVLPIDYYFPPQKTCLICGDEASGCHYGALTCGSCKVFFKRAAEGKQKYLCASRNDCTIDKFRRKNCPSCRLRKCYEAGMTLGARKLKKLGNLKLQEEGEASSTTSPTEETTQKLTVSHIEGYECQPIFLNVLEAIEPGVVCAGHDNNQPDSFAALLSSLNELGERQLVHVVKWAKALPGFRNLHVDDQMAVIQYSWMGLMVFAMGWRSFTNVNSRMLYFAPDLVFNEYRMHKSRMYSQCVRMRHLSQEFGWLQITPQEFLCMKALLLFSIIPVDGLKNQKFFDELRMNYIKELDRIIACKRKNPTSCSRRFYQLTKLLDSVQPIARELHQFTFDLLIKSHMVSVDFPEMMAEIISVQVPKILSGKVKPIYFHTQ
Procedure, shortened: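 EC50 and efficacy came from Hill fits of titrations (up to 92 uM) normalized to 30 nM R1881 as 100% and DMSO as 0%. Compound exposure was 16 h at 37 C on AR-UAS-bla HEK293 cells, with a 405/460/530 nm CCF4 fluorescence read.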

[9] = biological target: Thyroid hormone receptor beta (Homo sapiens) (UniProt P10828); experiment: qHTS assay for small molecule agonists of thyroid hormone receptor beta signaling (AID 588545; calls by dose curve)
Thyroid hormone receptor beta (Homo sapiens), sequence (P10828 whole entry, looked up): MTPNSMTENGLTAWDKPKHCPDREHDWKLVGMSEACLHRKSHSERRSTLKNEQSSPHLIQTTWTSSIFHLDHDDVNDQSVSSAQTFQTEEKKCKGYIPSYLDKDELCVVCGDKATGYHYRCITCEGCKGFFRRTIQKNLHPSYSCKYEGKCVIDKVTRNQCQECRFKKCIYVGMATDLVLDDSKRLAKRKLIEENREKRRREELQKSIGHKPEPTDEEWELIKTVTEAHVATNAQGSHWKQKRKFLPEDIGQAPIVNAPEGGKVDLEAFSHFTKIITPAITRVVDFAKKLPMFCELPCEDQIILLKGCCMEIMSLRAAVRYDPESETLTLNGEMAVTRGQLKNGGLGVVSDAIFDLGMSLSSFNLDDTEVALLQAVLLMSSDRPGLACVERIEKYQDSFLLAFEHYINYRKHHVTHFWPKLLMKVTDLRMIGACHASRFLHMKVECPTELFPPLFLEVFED
Procedure, shortened: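 Efficacy and EC50 values derive from Hill fits of qHTS titration data, normalized to 10 nM T3 and DMSO-only wells. HEK 293 reporter cells were stimulated for 18 hrs at 37 C, with beta-lactamase activity measured by CCF4 fluorescence.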

[10] = biological target: Voltage-gated inwardly rectifying potassium channel KCNH2 (Homo sapiens) (UniProt Q12809); experiment: qHTS Assay for Small Molecule Inhibitors of the Human hERG Channel Activity (AID 588834);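 also: top concentration of the series differs between compounds; lower thallium flux fluorescence means stronger hERG block; nearly all actives have a fitted effect of over 50% in size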
Voltage-gated inwardly rectifying potassium channel KCNH2 (Homo sapiens), sequence (Q12809 whole entry, looked up): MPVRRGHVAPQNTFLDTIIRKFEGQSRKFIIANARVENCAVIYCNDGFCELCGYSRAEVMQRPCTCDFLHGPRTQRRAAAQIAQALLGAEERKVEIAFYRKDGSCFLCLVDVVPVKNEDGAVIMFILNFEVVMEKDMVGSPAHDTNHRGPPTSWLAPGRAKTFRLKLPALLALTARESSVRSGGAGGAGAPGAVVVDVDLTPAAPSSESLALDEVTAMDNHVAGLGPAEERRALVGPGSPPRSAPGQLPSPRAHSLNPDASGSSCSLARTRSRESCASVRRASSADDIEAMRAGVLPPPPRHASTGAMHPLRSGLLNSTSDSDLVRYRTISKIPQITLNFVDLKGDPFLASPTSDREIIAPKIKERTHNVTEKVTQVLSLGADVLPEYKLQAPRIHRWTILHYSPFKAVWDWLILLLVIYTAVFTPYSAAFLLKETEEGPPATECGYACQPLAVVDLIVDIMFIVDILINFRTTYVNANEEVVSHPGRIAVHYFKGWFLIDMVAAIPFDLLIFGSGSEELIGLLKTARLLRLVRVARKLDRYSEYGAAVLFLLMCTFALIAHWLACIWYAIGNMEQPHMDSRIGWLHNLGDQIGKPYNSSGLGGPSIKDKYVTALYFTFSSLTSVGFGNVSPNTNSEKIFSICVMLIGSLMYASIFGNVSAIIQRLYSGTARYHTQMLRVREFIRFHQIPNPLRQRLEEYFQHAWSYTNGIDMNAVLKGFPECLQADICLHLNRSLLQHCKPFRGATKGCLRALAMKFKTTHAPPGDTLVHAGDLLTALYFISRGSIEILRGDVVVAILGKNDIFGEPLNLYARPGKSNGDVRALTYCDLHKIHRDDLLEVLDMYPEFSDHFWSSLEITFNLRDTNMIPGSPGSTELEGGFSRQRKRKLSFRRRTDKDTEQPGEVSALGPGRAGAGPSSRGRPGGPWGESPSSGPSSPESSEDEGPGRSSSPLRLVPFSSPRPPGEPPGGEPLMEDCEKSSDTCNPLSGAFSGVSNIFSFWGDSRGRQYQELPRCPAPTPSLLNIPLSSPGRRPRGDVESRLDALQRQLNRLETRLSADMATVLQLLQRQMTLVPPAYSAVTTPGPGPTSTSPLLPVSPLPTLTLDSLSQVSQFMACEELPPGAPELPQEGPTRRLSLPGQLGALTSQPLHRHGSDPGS
Procedure, shortened: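 hERG-BacMam U2OS, 2000 cells/well; 0.7X FluxOR loading 1 hr RT dark; cpd ~10 min 37 °C; stim buffer; FDSS fluorescence 2 min @ 1 s; AC50 Hill fit.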

[11] = qHTS assay for small molecule activators of the nuclear factor-kappa B (NF-kB) signaling pathway (AID 651749; active = well fitted activation curve with a large enough effect in the signal ratio; the % refers to the signal ratio; also: series mostly up to about 77 µM); conditions: NF-kB-bla ME-180 cells, beta-lactamase FRET ratio, 16 h; stronger effect = higher value
Procedure, shortened: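 Stably transfected ME-180 line; NF-kB response element upstream of beta-lactamase. Treatment: compound or DMSO, 16 hr. Detection: fluorescent FRET substrate.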

[12] = qHTS assay for environmental chemicals that activate the Aryl hydrocarbon Receptor (AhR) signaling pathway (AID 651777); conditions: 1A2-DRE human hepatoma cells, luciferase, 24 h; activation: stronger effect = higher value; also: nearly all actives have a fitted effect of over 15% in size
Procedure, shortened: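 AhR activation is scored as a rise in luciferase from a stable DRE–CYP1A2 promoter construct in human hepatoma cells. Treatment lasts 24 hr at 37 C; detection uses One-Glo after 30 min at room temperature.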

[13] = qHTS assay for small molecule agonists of the antioxidant response element (ARE) signaling pathway measured by Nrf2-dependant transcriptional activity (AID 720636; active = well fitted curve in the direction sought with a large enough effect in the repeat runs; an effect the other way counts as inactive or inconclusive;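 also: HepG2 cells with an ARE-driven luciferase reporter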)
Procedure, shortened: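 First, ARE-luc HepG2 cells attached for 6 hr at 37 C in 1% dialyzed FBS medium. Next, compound or DMSO was added and incubated 16 hr. Finally, ONE-Glo reagent was added and luminescence measured after 30 min.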

[14] = qHTS assay for small molecule agonists of the antioxidant response element (ARE) signaling pathway measured by Nrf2-dependant transcriptional activity - cell viability counter screen (AID 720653; active = well fitted curve in the direction sought with a large enough effect in the repeat runs; an effect the other way counts as inactive or inconclusive); conditions: ARE-bla HepG2 viability, CellTiter-Glo ATP luminescence, 16 h; stronger effect = lower value
Procedure, shortened: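 Cytotoxicity counter screen: intracellular ATP quantified by CellTiter-Glo luminescence in the same ARE-bla HepG2 plates, after 16 h compound exposure and a 2 h beta-lactamase substrate step.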

[15] = qHTS assay for cell viability of HEK293 cells (AID 743288); conditions: ATP luminescence (CellTiter-Glo), 18 h, stronger effect = lower value; also: nearly all actives have a fitted effect of over 50% in size
Procedure, shortened: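 HEK293 parental, 2,000 cells/well; ≥5 h pre-incubation 37 C; pintool compound addition; 18 h, 37 C; CellTiter-Glo 30 min RT; luminescence read.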

[16] = qHTS assay for cell viability of the p53RE-bla HCT-116 cell line (AID 743292); also: potency is read from the fitted curve at half-maximal effect; nearly all actives have a fitted effect of over 55% in size
Procedure, shortened: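 Quantitative high-throughput format: compounds in DMSO were pinned onto p53RE-bla HCT-116 cells (4,000/well) and incubated 16 h at 37 C. Total intracellular ATP, read by CellTiter-Glo luminescence, reflects viable cell number.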

[17] = qHTS to identify inhibitors of the type 1 interferon - major histocompatibility complex class I in skeletal muscle: primary screen against the NCATS Mechanism Interrogation Plate v5.0 (MIPE) Libary (AID 1347411); also: nearly all actives have a fitted effect of over 65% in size
Procedure, shortened: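 Immortalized human C25cl48 myoblasts with HiBit knocked into endogenous HLA-B*08:01 were stimulated with 4.0 ng/ml IFN-beta and exposed to compounds (11-point 1:3 titration, top 46 uM final) for 24 hrs at 37 C; HiBiT lytic luminescence measured.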

[18] = Primary qHTS for small molecule stabilizers of the endoplasmic reticulum resident proteome: Secreted ER Calcium Modulated Protein (SERCaMP) assay (AID 1508630)
Procedure, shortened: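 GLuc-SERCaMP-expressing SH-SY5Y cells, pretreated 16 h with compound, are challenged with thapsigargin to empty ER calcium stores; after 4 h, coelenterazine is added directly to the medium and luminescence is imaged.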

[19] = Primary qHTS for inhibitors of nuclear receptor binding SET domain protein 2 (NSD2) in an isogenic RCH-ACV NSD2 p.E1099K mutant (9B) (AID 1645876); also: nearly all actives have a fitted effect of over 70% in size
[20] = Primary qHTS for inhibitors of nuclear receptor binding SET domain protein 2 (NSD2) in an RCH-ACV wild type WT cells (2C) (AID 1645877); also: nearly all actives have a fitted effect of over 70% in size
[21] = biological target: Glutathione peroxidase 1 (Homo sapiens) (UniProt P07203); experiment: Primary qHTS Assay for Inhibitors of Recombinant Selenoprotein Glutathione Peroxidase 1 (GPX1) (AID 1845191); also: nearly all actives have a fitted effect of over 65% in size
Glutathione peroxidase 1 (Homo sapiens), sequence (P07203 whole entry, looked up): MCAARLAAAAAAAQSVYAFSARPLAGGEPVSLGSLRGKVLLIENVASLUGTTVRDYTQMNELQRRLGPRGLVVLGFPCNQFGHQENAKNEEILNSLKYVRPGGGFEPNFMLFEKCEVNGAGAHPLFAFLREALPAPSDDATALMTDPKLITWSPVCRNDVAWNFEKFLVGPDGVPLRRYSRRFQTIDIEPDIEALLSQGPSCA
Procedure, shortened: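 10 nM GPX1 + cpd, 30 min RT; start w/ 1 mM GSH, 0.5 mM cumene hydroperoxide, 0.5 mM NADPH, 100 nM GR, 0.01% BSA; buffer 50 mM Tris-HCl pH 7.5, 2 mM EDTA, 150 mM NaCl; Fl 340/450, 0 & 15 min.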

[22] = qHTS drug screen for cell cycle checkpoint inhibitors in PARPi-resistant BRCA-mutant ovarian cancer cell lines. (AID 1963452; calls by dose curve); conditions: PEO1/OlaR viability, CellTiter-Glo luminescence, 96 h, stronger effect = lower value
Procedure, shortened: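 PEO1, PEO4 and PEO1/OlaR ovarian cancer cells, 600 per well, exposed 96 h at 37C to a dilution series. Viability read by CellTiter-Glo luminescence, normalized to DMSO and empty wells; activity summarized as Z-AUC.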

[23] = biological target: Nuclear receptor subfamily 1 group I member 2 (Rattus norvegicus) (UniProt Q9R1A7); experiment: qHTS assay for small molecule activators of the rat pregnane X receptor (rPXR) signaling pathway (AID 651751; call rule not given here); conditions: rPXR reporter cells, luciferase (One-Glo), 24 h
Nuclear receptor subfamily 1 group I member 2 (Rattus norvegicus), sequence (Q9R1A7 whole entry, looked up): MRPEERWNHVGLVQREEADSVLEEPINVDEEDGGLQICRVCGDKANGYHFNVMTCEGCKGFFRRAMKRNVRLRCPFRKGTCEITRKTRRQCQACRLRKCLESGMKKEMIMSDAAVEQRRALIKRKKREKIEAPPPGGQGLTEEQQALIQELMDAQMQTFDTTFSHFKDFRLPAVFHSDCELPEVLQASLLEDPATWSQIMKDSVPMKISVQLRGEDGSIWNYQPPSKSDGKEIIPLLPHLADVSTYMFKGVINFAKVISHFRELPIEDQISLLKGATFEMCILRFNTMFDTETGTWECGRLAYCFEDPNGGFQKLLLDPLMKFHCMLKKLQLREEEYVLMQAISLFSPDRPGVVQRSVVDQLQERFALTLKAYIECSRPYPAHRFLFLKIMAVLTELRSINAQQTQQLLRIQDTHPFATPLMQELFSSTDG

CN(CCOc1ccc(C[C@H](Nc2ccccc2C(=O)c2ccccc2)C(=O)O)cc1)c1ccccn1
Potency [1]: inactive
outcome [2]: inactive
outcome [3]: inactive
activation [4]: 2.06% (inactive)
outcome [5]: inactive
outcome [6]: inactive
outcome [7]: inactive
activation [8]: -13.2% (inactive)
outcome [9]: inactive
Potency [10]: inactive
activation [11]: 1.83% (inactive)
activation [12]: 3.94% (inactive)
outcome [13]: inactive
max response [14]: 2.06% (inactive)
max response [15]: -5.97% (inactive)
Potency [16]: 50.1 µM (active)
Potency [17]: inactive
Potency [18]: inactive
Potency [19]: inactive
Potency [20]: inactive
Potency [21]: inactive
Z-AUC [22]: 0.115 (inactive) and 0.904 (inactive)
Z-AUC ([22]; measured here: PEO1 parental Z-AUC): 0.442 and 0.488
Z-AUC ([22]; measured here: PEO4 Z-AUC): 0.445 and 0.87
max response [23]: 1.12% (inactive)
